Potency estimated from few doses data for 16 compounds are collected here from paper PMC11062922 (Nature Chemical Biology, 2023).

Read-outs that look alike come from different tables or passages of the source.

Parameters in all cases: species or system human, MV4-11 + K-562 + COLO205 + SK-N-BE2 + OVCAR-8
The subject of one assay is BUB1. To be noted: read-out: apparent Kd; compound concentrations:100 nM and 1000 nM (sheet 'Samples'); n = 1.
The next assay has as its system EPHA2. The conditions noted are these: read-out: apparent Kd; compound concentrations:100 nM and 1000 nM (sheet 'Samples'); n = 1.
The subject of the next assay is HCK. The conditions noted are these: read-out: apparent Kd; compound concentrations:100 nM and 1000 nM (sheet 'Samples'); n = 1.
The next assay deals with MARK2. To be noted: read-out: apparent Kd; compound concentrations:100 nM and 1000 nM (sheet 'Samples'); n = 1.
A further assay concerns PHKG2. The conditions noted are these: read-out: apparent Kd; compound concentrations:100 nM and 1000 nM (sheet 'Samples'); n = 1.
The next assay relates to PRKAA2. To be noted: read-out: apparent Kd; compound concentrations:100 nM and 1000 nM (sheet 'Samples'); n = 1.
For another assay, the system named is PRKX. To be noted: read-out: apparent Kd, n = 1.
The next assay concerns RPS6KA4. To be noted: read-out: apparent Kd; compound concentrations:100 nM and 1000 nM (sheet 'Samples'); n = 1.
For another assay, the system named is SRC. The conditions noted are these: read-out: apparent Kd; compound concentrations:100 nM and 1000 nM (sheet 'Samples'); n = 1.
The test system of a further assay is YES1. The conditions noted are these: read-out: apparent Kd; compound concentrations:100 nM and 1000 nM (sheet 'Samples'); n = 1.
The subject of a further assay is STK16. The conditions noted are these: read-out: apparent Kd, compound concentrations: 100 nM and 1000 nM (sheet 'Samples'), n = 1.
A further assay relates to CSNK1E. To be noted: read-out: apparent Kd, n = 1.
For the next assay, the system named is ADCK1. The conditions noted are these: read-out: apparent Kd, n = 1.
The next assay concerns CSNK1A1. To be noted: read-out: apparent Kd, n = 1.
A further assay deals with TNIK. To be noted: read-out: apparent Kd, n = 1.
For another assay, the system named is ROCK2. The conditions noted are these: read-out: apparent Kd; compound concentrations: 100 nM and 1000 nM (sheet 'Samples'), CATDS: 0.12553300825941399; n = 1.
For the next assay, the system named is CDK17. To be noted: read-out: apparent Kd; compound concentrations: 100 nM and 1000 nM (sheet 'Samples'), CATDS: 1.7691642172044799E-2; n = 1.
The test system of another assay is MAPK8. To be noted: read-out: apparent Kd, compound concentrations: 100 nM and 1000 nM (sheet 'Samples'), n = 1.
The subject of a further assay is RIOK2. The conditions noted are these: read-out: apparent Kd, n = 1.
Setting [1] is: compound concentrations:100 nM and 1000 nM (sheet 'Samples').

Consider `O=C1NC(=O)C(N2CCc3ccccc32)=C1c1ccccc1Cl` [SB-373598], for which the potency estimated from few doses was 1690 nM in the assay with BUB1; 87.4 nM in the assay on EPHA2; 312 nM in the assay with HCK; 1350 nM in the assay with MARK2; 872 nM in the assay with PHKG2; 694 nM in the assay with PRKAA2. For the same compound, the potency estimated from few doses was 367 nM in the assay with PRKX (setting [1]), 1220 nM with RPS6KA4, 134 nM with SRC and 128 nM with YES1.

In the case of `Cc1ccc(Nc2ccnc(Nc3ccc4c(c3)CS(=O)(=O)C4)n2)cc1O.Cl` [GW579362A], the potency estimated from few doses with STK16 (CATDS: 2.76147737346315E-2) was 1620 nM.

Turning to `CCn1c(-c2nonc2N)nc2c(C#CC(C)(C)O)nc(OCCN)cc21.CCn1c(-c2nonc2N)nc2c(C#CC(C)(C)O)nc(OCCN)cc21.Cl.Cl` [GSK902056A], the potency estimated from few doses in the assay on PRKX (setting [1]) is 176 nM.

Turning to `Cc1ccc2c(-c3ccncc3)c(-c3ccc(F)cc3)nn2c1.Cl` [GW461484A], the potency estimated from few doses was 673 nM in the assay with CSNK1E (setting [1]); 754 nM in the assay on EPHA2; 755 nM with HCK; 1600 nM in the assay on PHKG2; 1840 nM in the assay on PRKAA2; 593 nM in the assay on SRC. Besides, the potency estimated from few doses in the assay with YES1 is 556 nM.

As for `Cc1cccc(Nc2nc(N[C@H]3CCNC3)ncc2C(N)=O)c1.Cl` [GSK2197149A], the figures for the potency estimated from few doses with ADCK1 (setting [1]), in the assay with CSNK1A1 (setting [1]) and in the assay with TNIK (setting [1]) were 1560 nM, 1560 nM and 1590 nM, respectively.

`Cc1cc(-c2ccnc(Nc3cccc(C#N)c3)n2)cc(C)c1O` [GSK1440913A]: in the assay with ADCK1 (compound concentrations: 100 nM and 1000 nM (sheet 'Samples'), CATDS: 7.9755280277017199E-2), the potency estimated from few doses is 1350 nM.

Turning to `NC(=O)c1cc(-c2ccccc2)cc2c(C3CCNCC3)c[nH]c12` [GSK301362A], the potency estimated from few doses in the assay on ADCK1 (setting [1]) is 1520 nM.

As to `Cl.Cl.NC(CNC(=O)c1cc(Br)c(-c2ccnc3[nH]ccc23)s1)c1ccccc1.NC(CNC(=O)c1cc(Br)c(-c2ccnc3[nH]ccc23)s1)c1ccccc1` (centres unmarked) [GSK1322949A], the potency estimated from few doses in the assay with ROCK2 was 122 nM.

In the case of `COc1cc(Nc2nccc(-c3cnn4ncccc34)n2)cc(OC)c1` [GW801372X], the potency estimated from few doses in the assay on CDK17 was 1920 nM; in the assay with MAPK8 (CATDS: 2.2830325415810902E-2), 746 nM; in the assay with RIOK2 (compound concentrations: 100 nM and 1000 nM (sheet 'Samples'), CATDS: 1.79748800643771E-2), 1790 nM; with STK16 (CATDS: 1.87533606847229E-2) it was 1500 nM.

Regarding `CNCc1ccc(-c2cc(-c3nc(-c4ccc(S(=O)(=O)C(C)C)cc4)cnc3N)on2)cc1` [VE-822], the potency estimated from few doses in the assay on TNIK (setting [1]) was 1650 nM.

As to `COc1cc(Nc2nccc(N3CCC(NC(=O)c4cccc(NC(C)=O)c4)C3)n2)cc(OC)c1OC` (centres unmarked) [GSK1379754A], the potency estimated from few doses with ADCK1 (compound concentrations: 100 nM and 1000 nM (sheet 'Samples'), CATDS: 8.2961514797517094E-2) was 1820 nM.

On to `O=C1N=C(NCc2cccs2)O/C1=C\c1ccc2ncccc2c1` [RO4624208-000], for which the potency estimated from few doses in the assay with PRKX (compound concentrations: 100 nM and 1000 nM (sheet 'Samples'), CATDS: 5.4979506066670798E-2) is 966 nM; in the assay on TNIK (compound concentrations: 100 nM and 1000 nM (sheet 'Samples'), CATDS: 4.4189138056131998E-2) it was 2330 nM.

`c1ccc(-c2n[nH]cc2Nc2ccnc3ccccc23)nc1` [GW694077X]: the potency estimated from few doses was 2030 nM in the assay on CSNK1A1 (compound concentrations: 100 nM and 1000 nM (sheet 'Samples'), CATDS: 2.3053021042780501E-2); 1790 nM with CSNK1E (compound concentrations: 100 nM and 1000 nM (sheet 'Samples'), CATDS: 2.3726321551731398E-2); 1880 nM with MAPK8 (CATDS: 2.3443095841232799E-2); 683 nM in the assay on RIOK2 (compound concentrations: 100 nM and 1000 nM (sheet 'Samples'), CATDS: 3.1389541451057497E-2).

Consider `CS(=O)(=O)Nc1ccc(-c2ccnc3[nH]ccc23)cc1` [GSK993273A], for which, in the assay on RIOK2 (setting [1]), the potency estimated from few doses is 1670 nM.

Consider `CNc1cc(-c2ccc3c(N)n[nH]c3c2)nc(N)n1` [GSK2224810A], for which the potency estimated from few doses in the assay on CSNK1A1 (setting [1]) was 2450 nM; in the assay on YES1, 1160 nM.

As for `CN(C)CCNC(=O)Nc1ccc(N(C)c2ccnc(Nc3ccc(CS(C)(=O)=O)cc3)n2)cc1.Cl` [GW830900A], the potency estimated from few doses in the assay on ADCK1 (setting [1]) was 88.9 nM.
